Screens deposited in PubChem BioAssay by several laboratories.
Shown are actives, neighbours in structure and some others; about 2.2% of the full set was active somewhere.
M1 PAM parental = M1 PAM counterscreen hit in parental CHO-K1 cells; ATP EC20, Fluo-8 calcium fluorescence; 0% at ATP EC20, 100% at ATP max; activation, % at 3 µM; actives 0.02% (n = 360,000);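 active = activation above the run cutoff, the mean activation of all test compounds plus 3 SD, cut at about 40% in these data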;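 note: peak over basal fluorescence ratio in a 140 s read after ATP addition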
CHO-K1 Ca ag = M1 agonist counterscreen hit in parental CHO-K1 cells; activation, % at 3 µM; Fluo-8 calcium fluorescence; scaled to maximal ATP response, vehicle zero; AID 602248; actives 0.48% (n = 360,000); in the data active = activation above about 15%;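 note: untransfected CHO-K1 host cells lacking M1 receptor as counterscreen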
CHO-K1 Ca antag = counter-screen for M1 antagonists: effect in parental CHO-K1 cells | ATP-induced calcium, Fluo-8 fluorescence | inhibition, % at 3 µM | actives 0.6% (n = 360,000) | AID 602250;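 active = inhibition above a per-plate cutoff, the plate's mean sample inhibition plus 3 SD, cut at about 24% in these data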;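 note: 0% = DMSO plus EC80 ATP and 100% = DMSO alone without ATP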
TMEM16A act = activates or potentiates the mouse TMEM16A chloride channel. Q8BHY3. HEK293 TMEM16A/YFP-H148Q/I152L, iodide quench fluorescence; hits give low values. B-score at 10 µM. actives 0.3% (n = 340,000);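 active = fluorescence-ratio B-score plate-corrected deviation score at least 3 library SD below zero, with starting fluorescence score within 5 deviations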;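 note: channel opened by trigger with iodide after compound preincubation; score built on the fluorescence ratio of max minus min over baseline; more negative score means more quench and so TMEM16A activation or potentiation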
TMEM16A inh = inhibitors of mouse TMEM16A calcium-activated chloride channel. normalized B-score (activity score, 25-100; higher = stronger inhibition) at 10 µM. actives 1.2% (n = 310,000). HEK293 TMEM16A/YFP iodide influx fluorescence, ionomycin. AID 588511;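 active = ratio plate-corrected score three or more library SD toward inhibition, starting fluorescence score within five deviations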;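 note: score derived from kinetic fluorescence span divided by baseline fluorescence per well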
NTR1 ag = NTR1 (human) agonism. P30989. NTR1-U2OS beta-arrestin-GFP spot imaging, agonist mode. activation, % at 20 µM. actives 0.17% (n = 330,000);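 active = activation at or above 40% of the spot to cytoplasm intensity ratio, with at least 20 cells analyzed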;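 note: 0% = DMSO without peptide and 100% = 100 nM NTR1 peptide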
TMEM16A reconf = re-confirmation of mouse TMEM16A chloride channel inhibitors; shares compounds with TMEM16A inh; HEK293 TMEM16A/YFP-H148Q, iodide quench fluorescence; ionomycin added to raise cell calcium; inhibition, % at 10 µM; actives 39% (n = 2,300); AID 652189;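 active = mean duplicate percent inhibition, scaled so buffer wells are 0 and the reference blocker 100, over three buffer SD above buffer mean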
TMEM16A Ca cntr = calcium mobilization counter-screen hit for TMEM16A inhibitor series | shares compounds with TMEM16A inh | calcium response (% of ionomycin), % at 10 µM | TMEM16A/YFP HEK293, Fluo4 calcium mobilization | actives 2% (n = 2,300) | AID 652231;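 active = duplicate-averaged calcium signal over 20% of the ionomycin maximum, relative to buffer baseline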;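 note: each well's signal is peak minus trough fluorescence divided by its pre-addition baseline; 0% = buffer wells and 100% = ionomycin wells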
Parental YFP cnt = counter-screen for TMEM16A inhibitors: effect in parental YFP-HEK293 cells; shares compounds with TMEM16A inh; iodide YFP quench, ionomycin; YFP ratio F(max-min)/F0 at 10 µM; 2,300 tested, under 10 active; AID 652233;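 active = yellow fluorescent protein signal ratio exceeding the buffer control mean by over 5 SD of those controls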;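 note: ratio is mean of duplicate wells from kinetic YFP trace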
ClC-1 inh = blocks the rat ClC-1 voltage-dependent chloride channel. shares compounds with TMEM16A inh. ratio percent, % at 10 µM. CHO ClC-1-YFP, iodide influx fluorescence quench; iodide control reads 0, buffer control 100. AID 652236. 2,300 tested, under 10 active;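 active = duplicate-mean ratio percent above the mean of iodide-only control wells, which defines zero, plus 5 of their SD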;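 note: higher percent means stronger block of ClC-1 iodide influx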
The depositor's hits bear a star; i = inactive; nt = no result shown.

SMILES	M1 PAM parental	CHO-K1 Ca ag	CHO-K1 Ca antag	TMEM16A act	TMEM16A inh	NTR1 ag	TMEM16A reconf	TMEM16A Ca cntr	Parental YFP cnt	ClC-1 inh
COc1ccc(OC)c(S(=O)(=O)Nc2ccc(Oc3ccccc3)cc2)c1	7	3	6	i	25*	6	i	i	-1.1	-13
COc1cccc(C=NN(C)c2c([N+](=O)[O-])cc(C(F)(F)F)cc2[N+](=O)[O-])c1O	16	1	-3	nt	nt	nt	nt	nt	nt	nt
Cc1ccc2ccccc2c1C(O)c1ncc(-c2ccccc2F)[nH]1 (stereo not given)	22	2	-12	nt	nt	nt	nt	nt	nt	nt
FC(F)(F)c1cccc(NC(=S)Nc2ccc(Cl)c(Cl)c2)c1	1	5	4	i	i	8	nt	nt	nt	nt
CC(CC(=O)c1ccccc1)=NCCCN=C(C)CC(=O)c1ccccc1	22	1	-12	nt	nt	nt	nt	nt	nt	nt
C=CCn1c(C)cc(C(=O)CSc2nc3ccccc3[nH]2)c1C	-8	18*	2	i	25*	4	43%*	i	-0.97	-20
Cc1ccc(NC(=O)c2ccc3c(c2)OCCO3)cc1S(=O)(=O)Nc1cccc(Cl)c1	13	3	-9	i	100*	2	i	i	-1.3	-3
Cc1ccc(COc2ccccc2C(=S)N2CCCC2)cc1	21	1	-13	i	25*	3	i	i	-0.94	-6
CC(C)=CCC[C@H](C)C[C@@H]1Cc2[nH][nH]c(=O)c2[C@H](c2ccc(F)cc2)O1	5	1	-29	nt	nt	nt	nt	nt	nt	nt
Cc1cc(C(C)(C)C)oc1C(=O)N(CC(=O)NC1CCCC1)c1c(C)cccc1C	17	2	2	i	100*	15	26%*	i	-1.1	-20
Cc1ccc(C)c(S(=O)(=O)NC2CCSC2=O)c1 (stereo not given)	1	1	-14	i	nt	1	nt	nt	nt	nt
CCCCNC(=S)Nc1ccc(SC(F)F)cc1	-3	11	-3	i	100*	3	54%*	i	-0.95	-16
N#Cc1ccc(Cl)cc1NC(=O)CN1C(=O)C(=O)N(CCC2=CCCCC2)C1=O	12	1	-11	nt	nt	nt	nt	nt	nt	nt
Cn1c(N)c(C(=O)COC(=O)COc2ccc(C#N)cc2)c(=O)n(C)c1=O	4	3	-9	i	i	1	nt	nt	nt	nt
COc1ccccc1-c1ccc(SCc2ccc(F)cc2)nn1	11	-1	-7	i	100*	2	i	i	-0.99	-14
Cc1cc(C(=O)CSc2nnc(-c3cccs3)o2)c(C)n1-c1ccccc1	14	1	-4	i	100*	4	i	i	-1.3	-6
CCOc1ccc(CN2CCC(n3nccc3NC(=O)CCCc3ccccc3)CC2)cc1	3	2	-1	i	25*	1	i	i	-0.98	-2
COc1ccc(Cl)cc1NC(=O)C(OC)c1ccccc1 (stereo not given)	15	0	-17	i	i	0	nt	nt	nt	nt
C/C=C(/C)C(=O)O[C@@H]1c2c(ccc3ccc(=O)oc23)OC(C)(C)[C@@H]1OC(=O)/C(C)=C\C	11	0	-20	i	100*	7	23%*	i	-1.1	-8
O=C(CNC(=O)c1ccc(Br)cc1)NC1=NCCS1	-12	0	-11	i	25*	0	i	i	-1.2	-5
CC(C)CCN1C(Nc2ccccc2)=NC[C@@H]1CC(C)C	-5	1	-7	i	i	1	nt	nt	nt	nt
COc1ccc(S(=O)(=O)N2CCC(C(=O)N[C@@H](C)C(=O)NCc3ccco3)CC2)cc1	18	0	-13	nt	nt	nt	nt	nt	nt	nt
Brc1ccc2[nH]c3c(N4CCc5ccccc5C4)ncnc3c2c1	nt	nt	nt	nt	i	24	nt	nt	nt	nt
Nc1c([N+](=O)[O-])cc2c3c(cccc13)CC2	22	-1	9	nt	nt	nt	nt	nt	nt	nt
CC1(C)CC2CC(C)(CN2S(=O)(=O)c2ccc(C(=O)Nc3ccc(S(=O)(=O)N4CCOCC4)cc3)cc2)C1 (stereo not given)	-11	0	13	i	i	-1	nt	nt	nt	nt
SMILES	M1 PAM parental	CHO-K1 Ca ag	CHO-K1 Ca antag	TMEM16A act	TMEM16A inh	NTR1 ag	TMEM16A reconf	TMEM16A Ca cntr	Parental YFP cnt	ClC-1 inh
COc1ccc(NC(=O)CCc2nc3ccccc3c(=O)[nH]2)cc1S(=O)(=O)N1CCCCC1	-1	0	-8	i	nt	4	nt	nt	nt	nt
O=c1c2cc(Br)ccc2nc(-c2cccc(C(F)(F)F)c2)n1O	18	8	-26	i	100*	1	60%*	108%*	-1.1	-43
COc1ccc(C(=O)N2CCCC(c3nc(-c4cccs4)no3)C2)cc1 (stereo not given)	3	5	-16	i	25*	3	i	i	-1.1	-8
CCCCN(C)CCn1c(=S)[nH]c2ccc(N3CCOCC3)cc2c1=O	10	0	-2	i	25*	-2	i	i	-0.9	-6
Cc1ccc(NC(=O)COc2coc(CN3CCN(Cc4ccccc4)CC3)cc2=O)cc1	13	1	5	i	25*	0	i	i	-0.99	-10
O=S(=O)(c1ccc(C2CCCCC2)cc1)N1CCCC1	27	1	-9	i	25*	4	i	i	-0.83	0
COc1ccc(C(=O)NCCOc2ccccc2)cc1S(=O)(=O)N1CCOCC1	-19	1	3	i	nt	-1	nt	nt	nt	nt
C=CCn1c(SCC(=O)NC(C)(C)C)nnc1-c1ccccc1O	-1	0	2	i	100*	0	i	i	-0.79	-6
Cc1c(C(=O)Nc2ccc3c(c2)OCCO3)sc2nc(-c3ccccc3)cn12	-10	15	9	i	25*	31	16%*	i	-0.94	-12
COc1cccc2c1C(=O)C=C(C)C2=O	17	3	-15	i	25*	2	i	24%*	-0.97	-8
Cc1ccc(C(C)NC(=O)c2c(C)noc2C)cc1C (stereo not given)	-3	0	3	i	25*	0	i	i	-1	-10
